The results in this text go back to PubChem BioAssay (NCI).

Test systems include DU-145 prostate; K-562 leukemia; MALME-3M melanoma; MDA-MB-231 breast; RXF 393 renal; SF-268 CNS; SF-295 CNS; SF-539 CNS; UACC-257 melanoma; M14 melanoma; HCT-15 colon; HT29 colon; SNB-75 CNS; SNB-19 CNS; U251 CNS; PC-3 prostate; SK-MEL-5 melanoma; UACC-62 melanoma; LOX IMVI melanoma; SK-MEL-28 melanoma.
Holding throughout (test): NCI-60 one-dose screen, 48 h (100 = growth as untreated, 0 = no growth, -100 = all killed)
Common to all, as to settings: 10 µM unless noted

SMILES strings stand for the structures. Compounds without any hit were thinned out: in the full panel of roughly 83,000, 20% have a hit.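 Single-dose data. Exposure time 48 hours. Values below 10 considered active.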 Values without a mark were called inactive. Calls of active or inactive are those of the source.

As for `CCOC(=O)c1cc(C(=O)c2cc(OC)c(OC)c(OC)c2)n2ccccc12`, the growth in the test on DU-145 prostate is 24.9%; in the test on K-562 leukemia, 11.5%; with MALME-3M melanoma, 35.6%; in the test on MDA-MB-231 breast, 37.9%; with RXF 393 renal, -0.358% (active); in the test with SF-268 CNS, 55.7%. For the same compound, the growth in the test on SF-295 CNS was 21.3%; in the test with SF-539 CNS, -6.66% (active); with UACC-257 melanoma it was 50.1%; with M14 melanoma it was -21.8% (active); in the test on HCT-15 colon it was 29%; with HT29 colon it was 1.16% (active). The growth is 32.9% in the test on SNB-75 CNS; 43.4% in the test with SNB-19 CNS; 21.6% in the test on U251 CNS; 22.1% in the test on PC-3 prostate; 37.7% in the test on SK-MEL-5 melanoma; 37.8% with UACC-62 melanoma. Further, the figures for the growth in the test on LOX IMVI melanoma and in the test with SK-MEL-28 melanoma were 47% and 72.3%, respectively.

As to `C=C1C(=O)O[C@H]2[C@H]1CC/C(COC(=O)NCc1ccc(Cn3c(=O)sn(-c4ccc(C#N)cc4)c3=O)cc1)=C\CC[C@@]1(C)O[C@@H]21`, the growth was 8.56% (active) with DU-145 prostate; 20.4% in the test on K-562 leukemia; 56.9% in the test on MALME-3M melanoma; 48.6% with MDA-MB-231 breast; 52.7% with RXF 393 renal; 75.1% in the test with SF-268 CNS. Further, the growth in the test with SF-295 CNS was 102%; with SF-539 CNS, 61.2%; in the test on UACC-257 melanoma it was 69.4%; in the test on M14 melanoma, 68.8%; in the test with HCT-15 colon it was 87.8%; in the test with HT29 colon it was 48.2%. Moreover, the growth in the test on SNB-75 CNS is 80.3%; with SNB-19 CNS, 88.5%; with U251 CNS it was 81.2%; with PC-3 prostate, 71.6%; in the test on SK-MEL-5 melanoma, 89.5%; with UACC-62 melanoma, 69.3%. The results for the growth in the test on LOX IMVI melanoma and in the test on SK-MEL-28 melanoma were 65.9% and 87.2%, respectively.

`O=C1/C(=C\c2ccccn2)c2ccccc2N1c1c(Cl)cccc1Cl`: the growth with DU-145 prostate is -0.0912% (active); with K-562 leukemia, 9.42% (active); in the test with MALME-3M melanoma it was 67.3%; in the test with MDA-MB-231 breast, 15.7%; in the test with RXF 393 renal, -35.2% (active); with SF-268 CNS, 7.81% (active). Further, the growth was 12.3% in the test with SF-295 CNS; 1.27% (active) in the test on SF-539 CNS; 59.3% in the test on UACC-257 melanoma; -43.6% (active) with M14 melanoma; 12.6% in the test on HCT-15 colon; 10.8% with HT29 colon. The growth is -28.2% (active) in the test with SNB-75 CNS; 34.8% in the test with SNB-19 CNS; -2.48% (active) in the test on U251 CNS; 31.4% with PC-3 prostate; 23.7% in the test on SK-MEL-5 melanoma; 24.9% in the test on UACC-62 melanoma. Also, the growth was -89.2% (active) in the test on LOX IMVI melanoma and 14.6% with SK-MEL-28 melanoma.

Consider `CNC1=CC(=O)c2c(C(=O)OC)c(C)[n+]([O-])c(C)c2C1=O`, for which the growth was 68.7% with DU-145 prostate; 71% with K-562 leukemia; -46.2% (active) in the test with MALME-3M melanoma; 63.8% in the test with MDA-MB-231 breast; 74.4% in the test with RXF 393 renal; 89.2% in the test on SF-268 CNS. The growth in the test on SF-295 CNS is 86.4%; in the test with SF-539 CNS, 83.8%; in the test with UACC-257 melanoma it was 49.3%; in the test with M14 melanoma it was 24%; with HCT-15 colon, 49.1%; in the test with HT29 colon it was 16.5%. Further, the growth in the test on SNB-75 CNS is 147%; with SNB-19 CNS, 81.5%; in the test with U251 CNS, 64%; in the test on PC-3 prostate, 61.9%; in the test with SK-MEL-5 melanoma, -47.9% (active); with UACC-62 melanoma it was 27.3%. The growth in the test on LOX IMVI melanoma was 34.4%; with SK-MEL-28 melanoma it was 96.3%.

In the case of `COc1ccc(C(=O)/C=C/c2ccc(Cl)cc2)cc1S(=O)(=O)Nc1c(N)nc(SC)[nH]c1=O`, the growth was 88.3% in the test on DU-145 prostate; 3.84% (active) with K-562 leukemia; 90.1% with MALME-3M melanoma; 68.2% in the test on MDA-MB-231 breast; 92% with RXF 393 renal; 45.3% in the test with SF-268 CNS. Besides, the growth with SF-295 CNS is 90.1%; with SF-539 CNS, -5.49% (active); with UACC-257 melanoma it was 90.9%; with M14 melanoma it was 74.7%; with HCT-15 colon, 65.7%; with HT29 colon, 31.3%. The growth was 33.4% in the test on SNB-75 CNS; 8.18% (active) in the test on SNB-19 CNS; -4.2% (active) in the test on U251 CNS; 39.1% in the test with PC-3 prostate; 74.1% with SK-MEL-5 melanoma; 62.3% with UACC-62 melanoma. In addition, the growth in the test with LOX IMVI melanoma is 2.64% (active); in the test on SK-MEL-28 melanoma, 97.4%.

Turning to `CC(C)(C)c1cc(Cl)c(O)c(CNCCO)c1`, the growth with DU-145 prostate was 113%; in the test with K-562 leukemia, 102%; with MALME-3M melanoma it was 112%; in the test with MDA-MB-231 breast, 115%; in the test with RXF 393 renal, 98.1%; in the test on SF-268 CNS it was 106%. Further, the growth in the test on SF-295 CNS was 97%; with SF-539 CNS it was 107%; in the test on UACC-257 melanoma it was 110%; with M14 melanoma it was 104%; in the test on HCT-15 colon, 99.7%; with HT29 colon, 107%. Besides, the growth was 90.1% in the test on SNB-75 CNS; 113% in the test on SNB-19 CNS; 112% in the test on U251 CNS; 112% in the test with PC-3 prostate; 100% in the test on SK-MEL-5 melanoma; 107% in the test with UACC-62 melanoma. The values for the growth in the test on LOX IMVI melanoma and with SK-MEL-28 melanoma were 101% and 103%, respectively.

For `Cc1ccc(Cl)cc1NC(=O)c1sc2nc3c(cc2c1N)C(=O)CCC3`, the growth was 77.4% in the test on DU-145 prostate; 33.6% in the test on K-562 leukemia; 81.1% in the test with MALME-3M melanoma; 80% in the test on MDA-MB-231 breast; 42.1% in the test with RXF 393 renal; 74.9% in the test on SF-268 CNS. Besides, the growth is 4.01% (active) with SF-295 CNS; 47.7% in the test with SF-539 CNS; 44.9% with UACC-257 melanoma; 62.9% with M14 melanoma; 45.9% in the test on HCT-15 colon; 28.8% in the test on HT29 colon. The growth in the test on SNB-75 CNS was 48%; with SNB-19 CNS, 68.1%; in the test with U251 CNS, 59.1%; in the test with PC-3 prostate, 55.8%; in the test on SK-MEL-5 melanoma, 27%; in the test on UACC-62 melanoma it was 53.1%. The growth in the test with LOX IMVI melanoma is 68.1%; with SK-MEL-28 melanoma, 67%.
